Screen size: about 1,800 compounds; about 710 (39%) were called active. Roughly 28% stayed inconclusive and do not appear here. A selection follows. Measured potencies and affinities stand elsewhere. Unmarked numbers belong to inactive results.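 How the source made its calls: active means luciferase signal rise whose fitted curve crosses a set activity limit at or below the top valid tested dose; inconclusive means flat fit with 30 to 70% rise, or poor fit; inactive means signal falling, flat within 30%, or crossing above top dose.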
Assay: reporter signal increase, D54 LucT cells – cell-based, luminescence, cherry pick, counter-screen for N-linked glycosylation inhibitor project, dose response (AID 624404);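 further: 0% = median neutral control signal and 100% = twice that signal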
Settings: D54 LucT luciferase reporter counterscreen, 24 h; series mostly up to 19.5 µM; activity increase (luciferase signal): at the top concentration

| SMILES | activity increase (luciferase signal) |
| --- | --- |
| Cc1ccccc1OCCc1c(C)[nH]c(=S)[nH]c1=O | 24.5% |
| CCN1Cc2c(/C=C/c3ccccc3)nc3ccc(OC)cc3c2N(c2cccc(Cl)c2)C1 | -74.9% |
| O=C(Nc1nc2ccccc2c(=O)s1)c1ccco1 | 5.88% |
| COc1cc2nc(NC(=O)c3ccccc3)sc(=O)c2cc1OC | -3.32% |
| Cc1ccc(C(=O)NC(=C(Cl)Cl)S(=O)(=O)c2ccc(C)cc2)cc1 | 36% |
| CC(=O)N(C1=C(Cl)C(=O)c2ccccc2C1=O)C1CCCCC1 | -63.8% |
| COc1ccccc1OCC(=O)NNC(=O)c1ccoc1C | 17.5% |
| COc1cc2cc(C(c3nnnn3C(C)(C)C)N3CCc4ccccc4C3)c(=O)[nH]c2cc1OC (configuration not stated) | -3.46% |
| Cc1cc(Nc2cc(Cl)cc(Cl)c2)nc(N)n1 | 13.1% |
| CC(=O)c1ccc(Oc2cc(C)nc(-n3nc(C)cc3C)n2)cc1 | -4.49% |
| CCN1/C(=C/c2ccc3ccccc3[n+]2CC)C=Cc2ccccc21 | -66.4% |
| CCCCCCCCCCn1c2c(c(=N)c3c1CCC3)CCC2 | -66.6% |
| COc1ccc2cc(C)c3nnc(SCC(=O)Nc4nc(-c5ccc(F)cc5)cs4)n3c2c1 | -2.8% |
| COCCN(C(=O)CCl)C(C(=O)NC1CCCCC1)c1ccccc1C (configuration not stated) | -53.2% |
| COc1ccc(C(C)(O)c2nc(-c3ccc(F)cc3OC)cs2)cc1 (configuration not stated) | 35.5% |
| Nc1cccc2c1C(=O)N(C(=O)/C=C/c1ccc(F)cc1)C2=O | 26.8% |
| CC(=O)Cn1ncc(Br)c(Br)c1=O | 67.2% |
| Cn1c(Cl)cnc1C1CC(=O)c2cc(Cl)ccc2O1 (configuration not stated) | -14.5% |
| O=C(N/N=C\C=C\c1ccc([N+](=O)[O-])o1)c1cccs1 | 46.4% |
| O=C(Nc1ccc(N2CCCC2)c(Cl)c1)c1ccc([N+](=O)[O-])o1 | 27.7% |
| Cc1c(C(=O)Nc2ccc3oc(-c4cccnc4)nc3c2)oc2ccccc12 | -6.21% |
| O=C(Nc1ccc(-c2nc3cc(NC(=O)c4cccs4)ccc3o2)cc1)c1cccs1 | -4.38% |

| SMILES | activity increase (luciferase signal) |
| --- | --- |
| O=C(NCc1ccccc1)C(=O)NCC1COc2ccccc2O1 (configuration not stated) | 61.5% |
| CN=c1sc(C(=O)Nc2cccc(Cl)c2)cc(=O)n1C | 16% |
| O=C(CN1C(=O)/C(=C\c2ccc(F)cc2)Oc2ccccc21)N1CCN(c2ccccn2)CC1 | 14.4% |
| O=C1CCCC2=C1C(c1ccc(Cl)cc1)n1c(s/c(=C\c3ccc4ccncc4c3)c1=O)=N2 (configuration not stated) | -24.9% |
| COc1cccc(-n2c(SCC(=O)NC3CCCCC3)nc3n[nH]c(C)c3c2=N)c1 | 4.88% |
| COc1ccc(C(=O)/C=C\c2ccc(NC(=O)c3cccs3)cc2)cc1 | 35.6% |
| O=C1CCCN1CCCNc1nc(NCc2ccccc2)nc2ccsc12 | 28.6% |
| Cc1ccsc1CNc1ncnc2ccc(-c3c(C)noc3C)cc12 | -1.47% |
| COc1ccc(C(=O)c2cc([N+](=O)[O-])ccc2N2CCN(C)CC2)cc1 | -3.34% |
| COc1cc(/C=C/C(=O)c2ccc3c(c2)OCCO3)cc(OC)c1OC | -9.8% |
| CN(C)c1ccc(/C=C/C(=O)c2ccc(C(C)(C)C)cc2)cc1[N+](=O)[O-] | 13% |
| CCOc1cc(/C=C/C(=O)c2ccc3c(c2)OCCO3)ccc1OCC(=O)N(C)C | 31.7% |
| COC(=O)C(=Cc1ccc(-c2ccsc2C(=O)OC)o1)C(=O)OC | 47% |
| O=c1c2ccccc2sc2c(CO)ccc(NCCN3CCCCC3)c12 | 11.3% |
| Cc1ccc2cc3c(N)c4c(C)ccc(C)c4nc3nc2c1 | 29.4% |
| CC1=Nc2cc(C(=O)NCC3CCCO3)ccc2Sc2ccc(Br)cc21 (configuration not stated) | 6.05% |
| CCC1=Nc2cc(C(=O)NCc3ccco3)ccc2Sc2ccc(Cl)cc21 | -3.98% |
| O=C(/C=C/c1ccc([N+](=O)[O-])cc1)/C=C/c1ccco1 | 6.1% |
| CC(NC(=O)c1cccc2ccccc12)c1ccc2c(c1)CCCC2 (configuration not stated) | 22.9% |
| COc1cc2cc(/C=C/C(=O)c3ccco3)c(Cl)nc2cc1OC | -17.6% |
| CCOc1ccc2[nH]c(=O)c(CN(Cc3ccc(F)cc3)C(=O)c3ccco3)cc2c1 | 28.1% |
| O=C(Oc1c(Cl)cc(Cl)c2cccnc12)c1ccco1 | -31.1% |

| SMILES | activity increase (luciferase signal) |
| --- | --- |
| CN(C)c1ccc(CNC(=O)C2(C)Cc3c(-c4ccc5c(c4)OCO5)ccnc3O2)cc1 (configuration not stated) | 37% |
| CC1=C([N+](=O)[O-])C(c2ccccc2)C2=C(N1)c1ccccc1C2=O (configuration not stated) | 10.1% |
| CCCCCCCCn1c2c(c(=N)c3c1CCC3)CCCC2 | -57.8% |
| COc1cc(/C=N\NC(=O)c2sc(N)nc2C)cc(OC)c1OC | 15.9% |
| C#CC[N+](C)(C)CCCCCCCCCCCC | 37.5% |
| CCc1ccc(Nc2n[n+](-c3ccccc3)c(-c3ccc(N(CC)CC)cc3)s2)cc1 | -3.22% |
| CN(Cc1ccc(Cl)s1)C(=O)CCl | 1.46% |
| COC(=O)CNC(c1ccccc1)c1cc(Br)ccc1NC(=O)CCN1CCOCC1 (configuration not stated) | 8.3% |
| NS(=O)(=O)c1cc(C(=O)NCCOc2ccccc2)c(Cl)cc1Cl | 43.3% |
| COc1ccc(/C=C/C(=O)c2ccc3c4c(cccc24)CC3)cc1 | 8.97% |
| COc1ccc(C=CC(=O)c2ccc(OC)c(OC)c2O)cc1OC | 14.6% |
| COc1cc(/C=C/C(=O)c2ccc(Cl)s2)cc(OC)c1O | 3.5% |
| COc1ccc(OC(=O)N2C/C(=C/c3ccccc3)C(=O)/C(=C\c3ccccc3)C2)cc1 | -32.7% |
| O=CC1=C(c2ccccc2)Oc2ccccc2O1 | -21% |
| Nc1nonc1-c1nc2ccccc2n1Cc1ccccc1 | 30% |
| Cc1noc2ncnc(Sc3ccc(Br)cc3)c12 | 15.6% |
| COc1ccc(C=CC(=O)c2c(OC)cc(OC)c(OC)c2O)cc1 | -20.6% |
| COc1cc(O)c(C(=O)/C=C/c2ccccc2)c(OC)c1 | 49% |
| CCOC(=O)C(=Cc1ccc(-c2ccsc2C(=O)OC)o1)C(=O)OCC | 24.1% |
| Oc1cc(NCc2ccc(Cl)cc2)cc2cccnc12 | -33.2% |
| COc1cc(CNc2ccc(O)cc2)cc(Br)c1OCc1ccccc1 | 23.2% |
| CC(=O)n1cc(/C=N/NC(=O)c2sc(C)nc2C)c2ccccc21 | 65.5% |

| SMILES | activity increase (luciferase signal) |
| --- | --- |
| CCOc1ccc(-n2c(C)cc(C(=O)CCl)c2C)cc1 | -6.33% |
| COc1ccc(Nc2c3ccccc3nc3ccccc23)cc1 | -37.8% |
| COCCOC(=O)c1[nH]c2c(c1C)C(=O)CC(c1ccco1)C2 (configuration not stated) | 34.5% |
| CN(C)CCCNc1cc(-c2ccccc2)nc2cc(-c3cccc(F)c3)nn12 | 28.9% |
| CCCCCC[n+]1ccccc1/C=C/c1ccc(N(C)C)cc1 | -64.3% |
| CCN(CC)S(=O)(=O)c1ccc(-c2nnc(SCC(=O)N3CCc4ccccc43)o2)cc1 | 39% |
| Cc1ccc(Oc2ccc(S(=O)(=O)N3CCOCC3)cc2C(N)=O)c(-n2nc3ccccc3n2)c1 | -17.3% |
| O=C(c1ccc(Cl)cc1)C(CN1CCCCC1)c1ccccc1 (configuration not stated) | -90.7% |
| Nc1ccc2nc(-c3ccccc3)c(-c3ccccc3)nc2c1 | 4.94% |
| O=S(=O)(Nc1cccc2cccnc12)c1ccc(S(=O)(=O)N2CCCC2)cc1 | -5.43% |
| COc1ccc2nc3c(cc2c1)c(NC(=O)CC(C)C)nn3CC(C)C | -23.4% |
| O=C(Nc1c2ccccc2nc2ccccc12)C(Cl)(Cl)Cl | 41.3% |
| CN1CC(=O)N2C(c3ccc(Cl)cc3)c3[nH]c4ccccc4c3C[C@H]2C1=O (some centres not stated) | 11.1% |
| COc1ccc(Cn2c(=O)c3[nH]cnc3n(-c3ccccc3C)c2=O)cc1 | 14.1% |
| Cc1cc(-n2c(SCC(=O)NCCC3=CCCCC3)nc3n[nH]c(C)c3c2=N)ccc1Cl | 12.7% |
| CCN(CC)CCCNC(=O)CSc1c2c(nc3cc(Cl)ccc13)CCCC2 | -21.6% |
| CCOC(=O)c1[nH]c2ccc(F)cc2c1NC(=O)C(C)N1CCc2cc(OC)c(OC)cc2C1 (configuration not stated) | 17.3% |
| CCN(CC)c1ccc(NC(=O)CC2Oc3ccccc3NC2=O)c(C)c1 (configuration not stated) | 13.1% |
| COc1ccc(C2C3=C(COC3=O)Oc3cc4c(cc32)OCO4)cc1OC (configuration not stated) | 39.7% |
| COc1cc(NC(=O)NCc2ccco2)ccc1-c1ccc(NC(=O)NCc2ccco2)cc1OC | -17.9% |
| Cc1ccc(C)c(NC(=O)Cn2nnc(C(=O)NCc3ccco3)c2N)c1 | 50% |
| C=CCOc1ccccc1C(=O)/C=C1/C(=O)Nc2ccccc21 | 39.7% |

| SMILES | activity increase (luciferase signal) |
| --- | --- |
| c1cnc2nc3c4ccccc4c4ccccc4c3nc2c1 | 14% |
| CCn1c(SCC(=O)Nc2ccc(C(C)=O)cc2)nc2c([nH]c3ccccc32)c1=O | -9.93% |
| COc1ccc(-c2nnc(SCC(=O)Nc3ncc(C)s3)n2-c2ccccc2)cc1OC | -24.2% |
| Cc1ccc(C(C)C)c(OCc2nnc(SCC(=O)Nc3ncc(C)s3)n2C)c1 | -52.9% |
| Cc1cc(C)c(NC(=O)CSc2nc(COc3ccccc3)nc3ccccc23)c(C)c1 | 27.5% |
| COc1ccc2c(c1)c1ccc3c(c1n2C)C(=O)C=CC3=O | 7.43% |
| CC1(C(=O)NCc2ccc(F)c(F)c2)Cc2c(-c3ccc4c(c3)OCO4)ccnc2O1 (configuration not stated) | 17.7% |
| O=C(N/N=C/c1cccc(Br)c1)c1ccc(N2CCCC2=O)cc1 | 60.1% |
| CC(=O)/C=C/c1ccccc1Oc1c(F)c(F)nc(F)c1F | -19.5% |
| CC(=O)N1c2ccccc2C(=O)C1N(C)c1ccc(C)cc1 (configuration not stated) | 11.4% |
| COc1ccc(CCn2c(=N)c(C(=O)NCC3CCCO3)cc3c(=O)n4cccc(C)c4nc32)cc1 (configuration not stated) | -27.9% |
| COc1ccc(CCn2c(=N)c(C(=O)NCCN3CCOCC3)cc3c(=O)n4cccc(C)c4nc32)cc1OC | 8.4% |
| COc1ccc(NC(=O)COC(=O)/C=C/C(=O)OCC(=O)Nc2ccc(OC)c(Cl)c2)cc1Cl | 0.926% |
| Cn1cnc([N+](=O)[O-])c1S(=O)(=O)Oc1ccccc1 | 16.6% |
| CCOc1ccc(Nc2nnc(SCc3nc4ccccc4c(=O)[nH]3)s2)cc1 | 4.11% |
| CCOc1ccc(Nc2c3ccccc3nc3ccccc23)cc1 | -45.8% |
| CCN1/C(=C/c2sc(-c3ccccc3C)c[n+]2C)Sc2ccccc21 | -54.8% |
| O=C(CC1Sc2ccccc2NC1=O)NNc1cccc(Cl)c1Cl (configuration not stated) | 43.9% |
| O=C(Cc1ccc(Cl)cc1)Nc1ccccc1N1CCN(C(=O)c2ccccc2)CC1 | 309% |
